RECQ1 helicase: blocks DNA unwinding by human RECQ1. P46063. RECQ1 DNA unwinding, red fluorescence kinetic read. Potency, µM (doses to about 57.3 µM), for the others: top-dose activity, negative = inhibition, usual class: inhibitors. 240,000 tested, 0.54% active. AID 2549;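 further: plate controls were vehicle for no effect and no enzyme for full effect; nearly all actives have a fitted effect of over 30% in size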
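RECQ1T1 50 nM; forked duplex (20 bp + 30-nt ss tails) 200 nM, ATP 2 mM final; pH 8.0, 2 mM MgCl2, 2.5 ug/ml poly(dI-dC); 15 min compound preincubation; discontinuous kinetic read over 2 h at RT.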
BLM helicase inh: blocks DNA unwinding by human BLM helicase. Potency, µM (titrated, usually from 56.1 µM), for the others: at the highest dose activity change, negative = inhibition, hits mostly inhibitors. recombinant BLM DNA unwinding, fluorescence dequenching. 350,000 tested, 0.2% active. P54132;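 further: plate controls were vehicle for no effect and no enzyme for full effect; nearly all actives have a fitted effect of over 35% in size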
RGS4 inh: blocks human RGS4-accelerated GTP hydrolysis. P49798. Transcreener GDP fluorescence polarization, RGS4-accelerated GTP hydrolysis. Potency, µM (titrated, usually from 114 µM), for inactives: at the highest dose activity change, negative = inhibition, most hits filed as inhibitors. 390,000 tested, 0.039% active; further: nearly all actives have a fitted effect of over 75% in size
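MLSMR compounds (23 nl, pin-transferred) preincubated 10 min at room temperature with a 500nM (2x) first reagent, then RGS4 at 900nM (2x) plus Transcreener GDP mix added; fluorescence polarization (620/688 nm) read before and after 90 min at 30 °C.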
APE1 inh: APE1 (human) endonuclease inhibition | P27695 | recombinant APE1, TAMRA/BHQ-2 abasic DNA cleavage fluorescence | Potency, µM (highest dose often 65.8 µM), for inactives: top-dose activity change, negative = inhibition, most hits filed as inhibitors | 350,000 tested, 0.35% active;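 further: plate controls were vehicle for no effect and reference inhibitor for full effect; nearly all actives have a fitted effect of over 55% in size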
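Quantitative HTS: incision of a TAMRA/BHQ-2 double-stranded substrate bearing a tetrahydrofuran abasic site by 0.75 nM APE1 raises fluorescence. Substrate 50 nM final, added after 15 min compound preincubation at room temperature; progress as third-minus-first kinetic read difference.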
TDP1 inh: inhibitors of human tyrosyl-DNA phosphodiesterase TDP1; Potency, µM (doses to about 130 µM), for the others: at the top dose activity change, negative = inhibition, most hits filed as inhibitors; Q9NUW8; recombinant TDP1, AlphaScreen DNA substrate cleavage; 350,000 tested, 0.28% active; AID 485290; further: nearly all actives have a fitted effect of over 40% in size
Target sequence (Q9NUW8 whole entry, looked up): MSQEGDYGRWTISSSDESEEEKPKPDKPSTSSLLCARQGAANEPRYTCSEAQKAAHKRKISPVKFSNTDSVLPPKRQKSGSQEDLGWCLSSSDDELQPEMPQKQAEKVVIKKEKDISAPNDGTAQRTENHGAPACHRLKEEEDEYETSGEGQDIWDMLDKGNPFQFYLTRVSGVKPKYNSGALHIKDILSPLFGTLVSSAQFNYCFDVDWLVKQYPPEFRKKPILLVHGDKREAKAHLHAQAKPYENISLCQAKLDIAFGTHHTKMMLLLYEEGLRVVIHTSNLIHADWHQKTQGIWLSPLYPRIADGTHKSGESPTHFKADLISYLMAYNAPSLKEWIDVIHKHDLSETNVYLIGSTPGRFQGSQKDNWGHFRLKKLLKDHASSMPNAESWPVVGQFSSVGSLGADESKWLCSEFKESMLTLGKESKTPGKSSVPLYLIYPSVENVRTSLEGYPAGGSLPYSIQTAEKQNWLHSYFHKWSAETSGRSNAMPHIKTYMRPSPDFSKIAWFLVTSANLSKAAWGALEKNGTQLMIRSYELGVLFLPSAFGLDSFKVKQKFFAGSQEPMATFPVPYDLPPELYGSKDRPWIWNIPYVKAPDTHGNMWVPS
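Signal: AlphaScreen proximity between streptavidin donor and anti-FITC acceptor beads on intact substrate. Reaction: Tdp1 1 nM, substrate 15 nM final, 5 min RT after 15 min compound preincubation.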
KAT2A inh: GCN5L2 (KAT2A) acetyltransferase inhibition. GCN5L2 HAT assay, ThioGlo1 CoA-SH fluorescence. Potency, µM (series often up to 58.9 µM), for inactives: at the highest dose activity change, negative = inhibition, usual class: inhibitors. 390,000 tested, 0.21% active. AID 504327
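GCN5L2 (20nM final) in 50mM HEPES, 0.1mM EDTA pH 7.5, 0.01% Tween-20 was preincubated 15 min at room temperature with compound, then given ThioGlo1 (50uM), H3(1-25) peptide (75uM) and acetyl-CoA (70uM); CoA-thiol fluorescence (Ex340/Em540) was read at 0 and 20 min.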
Starred values were filed as active, the others as inactive; ! = not active in a repeat; [ ] = remark or other dose. Most compounds without a hit are left out; they make up all but 0.87% or so of the library. The call rests on the fitted dose curve; in most records, active means well fitted curve in the direction sought with a large enough effect; inconclusive means small, poorly fitted or top-dose-only effect, or another doubt; inactive means no such curve, though single readings can be large; an effect the other way counts as inactive or inconclusive. Unless noted, on the % scale 0 is the no-effect control and ±100 the full control effect; potency means the concentration at half of the fitted maximal effect.

Screening c1ccc(-c2noc(-c3cccnc3NCc3ccco3)n2)cc1 returned BLM helicase inh -2.2%, RGS4 inh -0.2%, TDP1 inh 5.7% and KAT2A inh -9.4%.
C=C(C(C)=O)C(O)/C=C/c1ccco1 (stereo not drawn) was read as RECQ1 helicase inconclusive, BLM helicase inh -14.2%, APE1 inh inconclusive and TDP1 inh 11.2µM*.
For COc1ccc(Cl)cc1NC(=O)c1c(NCc2sccc2C)sc2c1CCCC2 the results were BLM helicase inh 0.2%, RGS4 inh inconclusive, TDP1 inh 6.6% and KAT2A inh inconclusive.
`COCO[C@H]([C@@H](C)C=C(Br)Br)[C@@H](C)COCc1ccc(OC)cc1` gave RECQ1 helicase -9.4%, BLM helicase inh 1.3%, RGS4 inh -6.5%, APE1 inh -0.9% and TDP1 inh -6.8%.
For COC(=O)c1cc(C)nc2c1C(=O)C(=O)C=C2N1CCOCC1 the results were BLM helicase inh 8.91µM*, RGS4 inh -36.2%, APE1 inh -8.4%, TDP1 inh -4.3% and KAT2A inh -17.2%.
`Cc1cc2c(s1)c1cnn(Cc3ccc(F)cc3)c(=O)c1n2C` gave TDP1 inh 50.1µM*.
`CCCCN(C)CCCNC(=O)C1CCN(c2nc3ccc(CC)cc3s2)CC1` gave BLM helicase inh -10.5%, RGS4 inh -20.6%, TDP1 inh 5.9% and KAT2A inh -0.8%.
`Cc1ccc(S(=O)(=O)Oc2ccc(N=Nc3ccc(-c4ccc(N=Nc5c(O)ccc6cc(S(=O)(=O)O)cc(S(=O)(=O)O)c56)c(C)c4)cc3C)cc2)cc1` gave RECQ1 helicase 25.1µM*, APE1 inh 35.5µM* and TDP1 inh 25.1%.
Screening O=c1/c(=C/c2ccco2)sc2nc3cc(Br)cnc3n12 returned APE1 inh 14.2%.
Screening COP1(=O)CC(O)C(O)C(COCc2ccccc2)O1 (stereo not drawn) returned RECQ1 helicase inactive, BLM helicase inh 3.9%, RGS4 inh 12.8%, APE1 inh 3.0% and TDP1 inh 7.4%.
O=C1C=C(NCCO)C(=O)c2cnccc21 was read as RECQ1 helicase -3.6%, BLM helicase inh inconclusive, APE1 inh inconclusive and TDP1 inh 3.3%.
COc1ccc(C2Nc3ccccc3C(=O)N2Cc2cccc(-c3ccccc3)c2)cc1COc1ccc(NC(C)=O)cc1 (stereo not drawn) was read as TDP1 inh 0.7%.
For O=C(Nc1cccnc1Cl)c1cc(-c2ccc(O)cc2)on1 the results were BLM helicase inh -10.0%, RGS4 inh 5.4%, APE1 inh 9.7%, TDP1 inh 50.1µM* and KAT2A inh -0.3%.
Screening C/C=C(/CC[C@@H](C)[C@H]1CC[C@H]2C3=CC[C@H]4[C@H](C)[C@@H](O)CC[C@]4(C)[C@H]3CC[C@]12C)C(C)C returned APE1 inh 4.2%.
`Cc1ccc(OCc2ccoc2C(=O)O)cc1C` gave RECQ1 helicase -11.2%, BLM helicase inh -0.3%, RGS4 inh -13.6%, APE1 inh inconclusive, TDP1 inh 50.1µM* and KAT2A inh -9.3%.
Screening CN(C)c1ccc(NC2=C([N+](=O)[O-])CS(=O)(=O)C2)cc1 returned RECQ1 helicase 20µM*, BLM helicase inh -6.9%, RGS4 inh -28.2%, APE1 inh -8.0%, TDP1 inh 2.3% and KAT2A inh 0.1%.
For O=C1ON=C(c2ccccc2)/C1=C/c1ccc(-c2ccccc2[N+](=O)[O-])o1 the results were RECQ1 helicase inconclusive, BLM helicase inh -27.4%, RGS4 inh inconclusive, APE1 inh -6.4%, TDP1 inh -5.3% and KAT2A inh 20µM*.
For Cc1oc2ccc(O)c(CN(C)Cc3ccccc3)c2c1C(=O)Nc1ccccc1 the results were BLM helicase inh 1.2%, RGS4 inh -8.8%, TDP1 inh 8.6% and KAT2A inh -15.7%.
`COc1ccc(C(=O)n2cnc3ccccc32)cc1` gave BLM helicase inh -2.4%, RGS4 inh -7.8%, APE1 inh -0.7% and KAT2A inh -0.1%.
COc1cc(NC(=O)c2cc([N+](=O)[O-])ccc2NC(=O)CNCc2ccccn2)cc(OC)c1 was read as BLM helicase inh -0.5%, RGS4 inh inconclusive, APE1 inh 0.0%, TDP1 inh 56.2µM* and KAT2A inh -12.9%.
For NC(=O)COC(=O)c1ccc(Cl)c(S(=O)(=O)N2CCCCCC2)c1 the results were RECQ1 helicase -16.6%, BLM helicase inh -1.9%, RGS4 inh -29.6%, APE1 inh -2.3%, TDP1 inh 4.6% and KAT2A inh -10.8%.
Screening COc1ccc(C2Nc3ccccc3C(=O)N2Cc2ccccc2C(F)(F)F)cc1COc1ccc(NC(C)=O)cc1 (stereo not drawn) returned TDP1 inh -13.5%.
`Cc1cc(C)cc(N2C(=O)CN(Cc3sccc3C)C2=S)c1` gave RECQ1 helicase -13.0%, BLM helicase inh -9.7%, RGS4 inh 24.1%, APE1 inh -27.8%, TDP1 inh -8.2% and KAT2A inh -4.6%.
Cc1nn(-c2ccccc2)c2nc(C(F)F)cc(C(F)F)c12 was read as RGS4 inh 8.6%, APE1 inh 19.4%, TDP1 inh 56.2µM* and KAT2A inh -3.9%.
COc1ccc(C(=O)n2cnc(N)n2)cc1 was read as RECQ1 helicase -12.1%, BLM helicase inh -1.5%, RGS4 inh -20.2%[11.4 µM], APE1 inh -2.1%, TDP1 inh 7.8% and KAT2A inh 2.24µM*.
`Cn1cc(/C=C2\SC(=S)N(NC(=O)c3ccccc3)C2=O)c2ccccc21` gave RECQ1 helicase 31.6µM*, BLM helicase inh -8.1%, RGS4 inh -14.3%, APE1 inh -4.3%, TDP1 inh 5.4% and KAT2A inh -0.8%.
CCN(CC)c1ccc2c(-c3ccc(S(=O)(=O)O)cc3S(=O)(=O)[O-])c3ccc(=[N+](CC)CC)cc-3oc2c1 was read as BLM helicase inh 25.1µM*, RGS4 inh inconclusive, APE1 inh 26.7µM* and KAT2A inh inconclusive.
For Cc1ccc(/C=C/C(=O)c2c(C)cc(C)[nH]c2=O)cc1 the results were RECQ1 helicase -9.1%, BLM helicase inh -3.5%, RGS4 inh -4.6%, APE1 inh 6.9%, TDP1 inh 3.9% and KAT2A inh -1.7%.
`O=C(NCc1ccco1)c1ccc(S(=O)(=O)N2CCCCC2)cc1` gave RECQ1 helicase -6.4%, BLM helicase inh -1.5%, RGS4 inh 0.4%, APE1 inh 6.3%, TDP1 inh 0.0% and KAT2A inh -1.5%.
Screening O=C(CN1C(=O)S/C(=C\c2ccc(-c3cc(C(=O)O)ccc3Cl)o2)C1=O)Nc1ccc2c(c1)OCO2 returned BLM helicase inh 10µM*, APE1 inh 6.7µM*, TDP1 inh 7.94µM* and KAT2A inh inconclusive.
Cc1nc(-c2cccnc2)sc1CCNS(=O)(=O)c1ccc(F)cc1 was read as BLM helicase inh 2.5%, RGS4 inh 2.9%, TDP1 inh 6.6% and KAT2A inh -7.2%.

Screens: PubChem BioAssay, National Center for Advancing Translational Sciences (NCATS)
